From PubChem BioAssay AID743312 (Broad Institute, 2014)
Potency and affinity values are given separately. Activity calls are given as the source filed them. No rule for the calls is given here.

Assay: A549 cell cytotoxicity, dose response, cytotoxicity control, plate reader, dry powder, set 6 (AID 743312)
Conditions: series mostly up to 26 µM; activity change, negative = cytotoxicity: at the top concentration
With `O=S(=O)(c1ccc(OCCn2cnc3ccccc32)cc1)N1CCOCC1` the “activity change, negative = cytotoxicity” value was 22.3% (inactive).
For `Cc1ccc(C(C)C)c(OCCn2c(N)nc3ccccc32)c1`, the “activity change, negative = cytotoxicity” value was -5.89% (inactive).
With `CCc1nc2ccccc2n1CCOc1ccccc1` the “activity change, negative = cytotoxicity” value was -6.05% (inactive).
With `Cc1cccc(OCCn2c(=S)[nH]c3cc(F)ccc32)c1` the “activity change, negative = cytotoxicity” value was -13.9% (inactive).
For `Fc1ccc(OCCn2c(=S)[nH]c3ccccc32)cc1`, the “activity change, negative = cytotoxicity” value was 18.4% (inactive).
With `c1ccc2c(c1)ncn2CCOc1ccc2c(c1)CCC2` the “activity change, negative = cytotoxicity” value was -25.2% (inactive).
In the case of `Clc1ccc(OCCn2cnc3ccccc32)c(Cl)c1`, the “activity change, negative = cytotoxicity” value is reported as 20.7% (inactive).
In the case of `CCSc1nc2ccccc2n1CCOc1ccccc1`, the “activity change, negative = cytotoxicity” value is reported as -4.67% (inactive).
In the case of `CSc1nc2ccccc2n1CCOc1cc(C)ccc1C(C)C`, the “activity change, negative = cytotoxicity” value is reported as -10.7% (inactive).
In the case of `COc1ccccc1OCCn1c(SC)nc2ccccc21`, the “activity change, negative = cytotoxicity” value is reported as 4.85% (inactive).
For `CC(C)Oc1cccc(OCCn2cnc3ccccc32)c1`, the “activity change, negative = cytotoxicity” value was 18.7% (inactive).
For `Cc1ccc(OCCn2cnc3ccccc32)c(C)c1`, the “activity change, negative = cytotoxicity” value was 6.48% (inactive).
In the case of `OCc1nc2ccccc2n1CCOc1ccccc1`, the “activity change, negative = cytotoxicity” value is reported as -16.5% (inactive).
With `Fc1ccc2c(c1)[nH]c(=S)n2CCOc1ccccc1` the outcome was “inactive”.
With `Cc1ccccc1OCCn1cnc2ccccc21` the “activity change, negative = cytotoxicity” value was -4.27% (inactive).
In the case of `Cc1ccc2c(c1)[nH]c(=S)n2CCOc1ccccc1`, the “activity change, negative = cytotoxicity” value is reported as 14% (inactive).
With `S=c1[nH]c2cc(Cl)ccc2n1CCOc1ccccc1` the “activity change, negative = cytotoxicity” value was -10.2% (inactive).
For `Cc1ccc(C(C)C)c(OCCn2c(NC#N)nc3ccccc32)c1`, the “activity change, negative = cytotoxicity” value was -6% (inactive).
In the case of `Cc1ccc(OCCn2cnc3cc(C)c(C)cc32)cc1`, the “activity change, negative = cytotoxicity” value is reported as -14.1% (inactive).
In the case of `COCc1nc2ccccc2n1CCOc1ccc(C(C)(C)C)cc1`, the “activity change, negative = cytotoxicity” value is reported as -14% (inactive).
